{"source": "PubChem BioAssay AID2284142", "about": "(EPA ToxCast)", "note": "Calls of active or inactive are those of the source. Rule for the calls: active = hit-call score of the fitted dose curve at least 0.9, where 1 is the maximum; inactive = score below 0.9."}
{"target": "human Adenosine Receptor A1 Agonism, ADORA1 (gene 134) (UniProt P30542)", "sequence (P30542 whole entry, looked up)": "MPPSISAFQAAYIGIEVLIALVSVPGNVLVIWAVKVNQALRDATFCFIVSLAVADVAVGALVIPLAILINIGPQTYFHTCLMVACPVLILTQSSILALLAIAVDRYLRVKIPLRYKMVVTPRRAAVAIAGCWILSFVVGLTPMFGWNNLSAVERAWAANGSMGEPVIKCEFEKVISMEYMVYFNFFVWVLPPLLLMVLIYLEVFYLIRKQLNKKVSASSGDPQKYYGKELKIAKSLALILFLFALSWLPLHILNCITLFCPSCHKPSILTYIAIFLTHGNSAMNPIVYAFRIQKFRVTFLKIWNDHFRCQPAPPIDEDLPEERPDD", "assay": "ERF_FR_GPCR_hADORA1: Eurofins (ERF) G Protein-Coupled Receptor (GPCR) Radioligand Binding LeadHunter Assay for human Adenosine Receptor A1 Agonism", "experimental": "ERF_FR_GPCR_hADORA1 is a biochemical, single-readout assay that uses extracted gene-proteins in a cell-free assay. Measurements were taken 1 hour after chemical dosing in a 96-well plate. See A1 Human Adenosine GPCR Binding (Agonist Radioligand) Assay, Cerep.ERF_FR_GPCR_hADORA1 is an assay component calculated from the ERF_FR_GPCR_hADORA1 assay. It is designed to measure radioligand binding using a type of binding reporter as detected by scintillation counting with radiometry technology.Data from the assay component ERF_FR_GPCR_hADORA1 was analyzed at the assay endpoint, ERF_FR_GPCR_hADORA1, in the positive analysis fitting direction relative to DMSO as the negative control and baseline of activity. Using a type of binding reporter, […] activity can be used to understand changes in binding as they relate to gene ADORA1. To generalize the intended target to other relatable targets, this assay endpoint is annotated to the gpcr intended target family, where the subfamily is adenosine.\n2) Dose Response: 90 ul of 10 mM stock -OR- 1 mg (pre-weighed) for a top concentration at 10 uM."}
{"smiles": "O=C(/C=C/c1ccc(O)cc1)CC(=O)/C=C/c1ccc(O)cc1", "AC50": "1.92 µM (active)"}
